Inconclusive results are not listed. Calls of active or inactive are those of the source. Calls follow the shape of the dose curve; as a rule, active = well fitted cell-killing curve with a large enough effect; inconclusive = small, poorly fitted or top-dose-only effect; inactive = flat fitted curve, though single readings scatter. Peptide text beside a SMILES is read from it. * marks the point of attachment. Cbz = O=C(OCc1ccccc1)*
Potency is read from the fitted curve at half-maximal effect.

This test in a line: Quantitative highthroughput screen to assess conditional lethalithy of NOMO1 cells grown in RPMI1640 with untreated serum (RPMI+s) (AID 1963876). Also: nearly all actives have a fitted effect of over 35% in size. The note with it: NOMO1 AML cells in RPMI+serum, CellTiter-Glo viability, 48 h; series mostly up to 45.8 µM. A digest of the protocol:
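Each medium arm—HPLM with 10% dialyzed FBS, or RPMI1640 with 5 mM glucose and 10% untreated or dialyzed FBS—was screened against an 11-point, 3-fold compound titration for 48 h at 37 °C, with CellTiter-Glo luminescence as endpoint.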
In general terms: ATP-based viability assays read luminescence as a measure of living cells.
As for `N#Cc1c(N(CC(=O)O)CC(=O)O)sc(C(=O)O)c1CC(=O)O`, the Potency entry was “inactive”.

With `CNC1CCC(N(Cc2cccc(-c3ccncc3)c2)C(=O)c2sc3ccccc3c2Cl)CC1` (centres undefined), the Potency is 3320 nM (active).

As for `CN(C)S(=O)(=O)c1ccc2c(c1)C(=Cc1cc3c([nH]1)CCCC3)C(=O)N2`, the Potency result is “inactive”.

Turning to `O=C1N(c2ccccc2)c2ccccc2C1(Cc1ccncc1)Cc1ccncc1`, the Potency entry is “inactive”.

Take `OC(Cn1cncn1)(Cn1cncn1)c1ccc(F)cc1F`: the Potency result was “inactive”.

In the case of `Cc1nc(N)ncc1-c1nc(N2CCOCC2)c2sc(C(C)(C)O)cc2n1`, the Potency was 209 nM (active).

`CCCCCCCCCCCCCC(=O)N[C@H](CO)[C@H](O)c1ccc([N+](=O)[O-])cc1`: the Potency was 2350 nM (active).

`CN1CCN(CCCN2c3ccccc3Sc3ccc(C(F)(F)F)cc32)CC1`: the Potency is 1870 nM (active).

As for `O=C(Nc1cccc(Cl)c1)Nc1ncc(CCNc2ncnc3ccsc23)s1`, the Potency is 296 nM (active).

As for `O=C(O)Cc1cccc(OCCCN(Cc2cccc(C(F)(F)F)c2Cl)CC(c2ccccc2)c2ccccc2)c1`, the Potency result was “inactive”.

Regarding `COc1ccc(C2CNC(=O)C2)cc1OC1CCCC1` (centres undefined), the Potency entry was “inactive”.

Consider `CC(C)c1cnn2c(NCc3ccccc3)cc(N[C@@H](CO)[C@H](O)CO)nc12`, for which the Potency is 743 nM (active).

Take `CC(C)C[C@@H](C=O)NC(=O)[C@H](CC(C)C)NC(=O)[C@H](CC(C)C)NC(=O)OCc1ccccc1` (Cbz-Leu-Leu-Leu-aldehyde): the Potency was 743 nM (active).

As for `CCS(=O)(=O)c1cccc(-c2cc(C(=O)NC3CCN(C)CC3)c(C)c3[nH]c4ncc(C)cc4c23)c1`, the Potency is 14800 nM (active).

(Values after PubChem BioAssay (NCATS).)
